According to PubChem BioAssay AID662 (National Center for Advancing Translational Sciences (NCATS), 2007):
The campaign covered roughly 71,000 compounds. About 1,800 (2.5%) were called active. Roughly 26% stayed inconclusive and do not appear here. Calls follow the shape of the dose curve; as a rule, active = well fitted activation curve with a large enough effect in the signal ratio, with a control signal flat (not every such curve was filed as active); inconclusive = small, poorly fitted or top-dose-only effect, or effect the other way, or a change in a side signal; inactive = flat fitted curve, though single readings scatter; the % refers to the signal ratio. Many of the other results were omitted from the sample, so actives are more common in it than they were.

Experiment: Cell signaling CRE-BLA (Fsk stim); as to activity change, negative = inhibition: % of control where 0% means no effect
Conditions: CHO CRE-bla reporter (cAMP response element driving beta-lactamase), forskolin EC10, beta-lactamase ratio; series mostly up to 38.2 µM; activity change, negative = inhibition: at the top concentration
Text: NIH Molecular Libraries Screening Centers Network [MLSCN]
NIH Chemical Genomics Center [NCGC]
Assay Provider: Marshall W. Nirenberg, U.S. National heart lung & blood institute
Memories persist for different lengths of time, from seconds or minutes to a lifetime. There are two kinds of memory: short-term memory (STM) and long-term memory (LTM). STM lasts for minutes to hours, which maybe mediated by modifications of molecules involved in synaptic functions. LTM lasts for days or longer, and may be due to the formation of new synapses or restructuring of existing synapses. LTM, but not STM, requires gene transcription and synthesis of proteins. CREB (cyclic-AMP Responsive Element Binding Protein) is one of the candidates plays an important role for enhancement of some types of LTM. CREB, a family of transcription factors, regulates the transcription of genes containing cAMP Responsive Elements (CRE). CRE is a nucleotide sequence often found in the promoter regions of genes that are binding sites for CREB.
Using a beta-lactamase reporter-gene under control of cAMP responsive element, a cell-based assay [CellSensor(TM) CRE-bla CHO developed by Invitrogen Corp.] was used to measure forskolin-induced signaling. Library compounds were measured for their ability to modulate positively or negatively the action of EC10 NKH 477, a water soluble forskolin, on reporter gene activity. Compounds were screened in a titration series in 1536-well format. Positive and negative modulators were identified based on the AC50 values derived from the screening data.
NCGC Assay Protocol Summary
2000 cells/5uL in Opti-MEM medium containing 0.5% dialyzed FBS, 0.1 mM NEAA, 1 mM sodium pyruvate and 10 mM HEPES was dispensed into 1536-well plates and cells were cultured at 37 degrees Celsius overnight. […] And then the plates were incubated at 37 degrees Celsius for 3 hours. 1 uL of CCF4-dye mixture was added to each well. After incubated at room temperature for 2 hours the plates were measured on an EnVision plate reader at Excitation 405nm, Emission1=460nm and Emission 2=530nm. The %Activity was determined from the ratio of 460nm/530nm.
Keywords: NIH Roadmap, MLSCN, MLSMR, qHTS, NCGC, CRE, beta-lactamase reporter-gene assay.
Potency is read from the fitted curve at half-maximal effect.

| SMILES | activity change, negative = inhibition | Potency |
| --- | --- | --- |
| CCOC(=O)c1ccc(-n2c(C)nc3c(cnn3-c3ccccc3C)c2=O)cc1 | 4.93% (inactive) |  |
| Cc1occc1C(=O)N1CCCc2ccccc21 | 0.434% (inactive) |  |
| COc1ccccc1C(=O)n1nc(-c2ccccc2)nc1N | -11% (inactive) |  |
| C[C@@H]1O[C@@H](O[C@@H]2[C@@H](O)[C@H](OCCc3ccc(O)c(O)c3)O[C@H](CO[C@@H]3O[C@H](CO)[C@@H](O)[C@H](O)[C@H]3O)[C@H]2OC(=O)/C=C/c2ccc(O)c(O)c2)[C@H](O)[C@H](O)[C@H]1O | -1.8% (inactive) |  |
| COC(=O)C1=C(C)NC(=O)NC1/C=C/c1ccccc1 (stereo unspecified) |  | inactive |
| CCOC(=O)c1c(NC(=O)c2cccs2)sc(C)c1C |  | 2.51 µM (active) |
| O=C(Nc1cccnc1)c1ccc2c(c1)OCO2 | 1.51% (inactive) |  |
| COc1ccccc1CNc1ncncc1-c1cccc(NS(C)(=O)=O)c1 | 8.29% (inactive) |  |
| O=C(Cl)c1ccccc1[N+](=O)[O-] | -8.49% (inactive) |  |
| CC(=O)NC(C)c1nc2ccccc2n1Cc1ccccc1F (stereo unspecified) | -9.33% (inactive) |  |
| OC(CCl)CCl | 1.13% (inactive) |  |
| O=C(Nc1ccc(-c2nnc(-c3ccccc3)o2)cc1)c1ccc(Br)o1 | -0.431% (inactive) |  |
| CCOC(=O)C1CCN(C(=O)Nc2ccc(Cl)cc2)CC1 | -3.28% (inactive) |  |
| COC(CCN(C)C)(c1ccccc1)c1ccccc1 | -22.8% [at 7.6 µM] (inactive) |  |
| COC(=O)C1(C)C=CC2(CCCCC2)N1C(C)=O (stereo unspecified) | 1.94% (inactive) |  |
| Cc1cnc(CNc2ncncc2-c2ccccc2Cl)cn1 | 6.66% (inactive) |  |
| CC(Sc1nc2ccccc2c(=O)n1Cc1ccco1)C(=O)c1ccccc1 (stereo unspecified) | 4.85% (inactive) |  |
| c1csc(-c2cn3c(n2)SCC3)c1 | -0.942% (inactive) |  |
| COc1ccc(C2C(C#N)=C(N)Oc3n[nH]c(C)c32)cc1CN1CCN(c2ccc(F)cc2)CC1 (stereo unspecified) | -10.6% (inactive) |  |

| SMILES | activity change, negative = inhibition | Potency |
| --- | --- | --- |
| CCCc1nc(SCC(=O)Nc2ccccc2OC)c2c(=O)n(C)c(=O)n(C)c2n1 |  | 2.51 µM (active) |
| COc1cccc2c(=O)n(CC(=O)N3CCCCCC3)ccc12 | -7.62% (inactive) |  |
| c1ccc(CNc2ncncc2-c2cccnc2)cc1 | 2.99% (inactive) |  |
| O=C(CCN1C(=O)c2ccccc2C1=O)Nc1ccncc1 | 9.45% (inactive) |  |
| CCCC(NS(=O)(=O)c1ccc(OC)cc1)C(=O)O (stereo unspecified) | 1.91% (inactive) |  |
| COC(=O)[C@@]1(Cc2ccc(OC)cc2)[C@H]2c3cc(C(=O)N4CCCC4)n(Cc4ccc(C(F)(F)F)nc4)c3C[C@H]2CN1C(=O)c1ccccc1 | -23.5% (inactive) |  |
| Cc1c2c(nc3ccccc13)-c1cccc(=O)n1C2 |  | 1.58 µM (active) |
| CCn1c(SCC(=O)Nc2cc(C)ccc2C)nnc1-c1cnccn1 |  | 3.16 µM (active) |
| COC(=O)CCCCCN1C(=O)NC(c2ccc(-c3ccccc3)cc2)C(C(=O)OCc2ccccc2)=C1C (stereo unspecified) | -4.41% (inactive) |  |
| O=C(Nc1cccc(F)c1)c1ccc(S(=O)(=O)N2CCCC2)cc1 | -0.683% (inactive) |  |
| CCCC(C(=O)N1CCOCC1)N1C(=O)C2C3C=CC(C3)C2C1=O (stereo unspecified) | 0.508% (inactive) |  |
| COc1ccccc1N1CCN(C(=O)c2cn(-c3ccccc3)nc2-c2cccnc2)CC1 | -9.11% (inactive) |  |
| CCN1C(=O)c2cccc3c(N)ccc1c23 |  | 10 µM (active) |
| CCOc1ccc2cc(C#N)c(SCC(=O)OC)nc2c1 | -0.598% (inactive) |  |
| CCn1c(COc2ccc(OC)cc2)nnc1SCC(=O)Nc1cc(OC)ccc1OC | -2.91% (inactive) |  |
| COC(=O)[C@@]1(Cc2ccccc2)[C@H]2c3cc(C(=O)N(C)C)n(CCSCCO)c3C[C@H]2CN1C(=O)c1ccccc1 | -10.9% (inactive) |  |
| CC(C)CC1(C(=O)NCc2ccccn2)C=CCN1C(=O)c1ccccc1 (stereo unspecified) | 0.31% (inactive) |  |
| O=C(NC1CCN(Cc2ccccc2)CC1)c1ccccc1F | -2.83% (inactive) |  |
| O=C(Cn1cnc2c(cnn2-c2ccc(F)cc2)c1=O)NCCc1ccccc1 | -4.15% (inactive) |  |

| SMILES | activity change, negative = inhibition | Potency |
| --- | --- | --- |
| COC(=O)C1(C)C=CCN1C(=O)c1ccccc1 (stereo unspecified) | -3.13% (inactive) |  |
| CCOC(=O)c1cc2ccccc2nc1C | 11.4% (inactive) |  |
| CCn1cc(C(=O)NCc2ccc3c(c2)OCO3)c2cc(OC)c(OC)cc2c1=O |  | 2 µM (active) |
| Cc1nc(SCC(=O)Nc2cc(C)on2)c2c(C)c(C)sc2n1 |  | 0.316 µM (active) |
| CCCOC(=O)Nc1ccccc1C(N)=O |  | inactive |
| Cc1nc(SC(C)C)[nH]c(=O)c1Cc1ccccc1 | 26.6% (inactive) |  |
| N#Cc1c(NC(=O)CSc2nc3ccccc3c(=O)n2Cc2ccco2)sc2c1CCCC2 | -3.2% (inactive) |  |
| COc1ccc(-c2nc3cnc(Oc4ccccc4)nc3n(Cc3cccs3)c2=O)cc1 |  | 3.98 µM (active) |
| CCn1c(=N)c(S(=O)(=O)c2ccc(F)cc2)cc2c(=O)n3ccccc3nc21 |  | 2 µM (active) |
| COC(=O)c1ccc(C(NC(=O)OCc2ccccc2)/C(C)=C/[C@@H](C)C(=O)NCc2cc(C)on2)cc1 (stereo partly specified) | -12.4% (inactive) |  |
| CSc1nnc(-c2ccncc2)n1CCCN1CCCC1=O | 0.937% (inactive) |  |
| Cc1ccnc(SCCn2c(N(C)Cc3ccccc3)nc3c2c(=O)n(C)c(=O)n3C)n1 | -5.53% (inactive) |  |
| COC(=O)C(C)Sc1nc2c(c(=O)n(C)c(=O)n2C)n1Cc1cccc(C)c1 (stereo unspecified) | 9.27% (inactive) |  |
| CCCc1nc2ccccc2c(C(=O)OCc2nnc(-c3cc(OC)c(OC)c(OC)c3)o2)c1CC |  | 0.501 µM (active) |
| CCc1nnc(NC(=O)c2cccs2)s1 | -1.45% (inactive) |  |
| CC(C)(C)c1nc(NCC2CCCO2)c2nnn(Cc3ccccc3)c2n1 (stereo unspecified) | 7.95% (inactive) |  |
| O=S(N1CCCCCC1)C12CC3CC(CC(C3)C1)C2 (stereo unspecified) | 6.48% (inactive) |  |
| COc1cccc(C(=O)Nc2c3c(nn2-c2cccc(C)c2C)CS(=O)(=O)C3)c1OC |  | 7.94 µM (active) |
